From PubChem BioAssay (NCI)
The panel holds about 83,000 compounds, 20% with a hit somewhere; the sample as a whole holds those more often.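 Growth was measured after 48 h exposure to one concentration of compound in 96-well plates. Values under 10 count as active.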 Active and inactive are the calls of the source.

Each compound was assayed on HOP-62 NSCLC (assay: NCI-60 one-dose screen, 48 h (100 = growth as untreated, 0 = no growth, -100 = all killed)). Settings: 10 µM unless noted.
Protocol: Growth inhibition of the HOP-62 human Non-Small Cell Lung tumor cell line is measured as a screen for anti-cancer activity. Cells are grown in 96 well plates and exposed to the test compound for 48 hours. Compounds are tested at a single concentration, which is 10^-5 M for most compounds. The reported endpoint is percent growth (GI% or GIPRCNT), where numbers from 0 - 100% represent growth inhibition, and numbers from -100% - 0 represent cell death. For example, a value of 40 represents 60% growth inhibition. A value of 0 means no net growth occurred over the course of the experiment. A value of -40 indicates 40% of cells at the beginning of the experiment died by the end of the experiment. A value of -100 means all cells are dead at the end of the experiment.
NCI-60 Human Tumor Cell Lines Screen was performed using the standard one-dose NCI protocol, which is described in more detail at https://dtp.cancer.gov/discovery_development/nci-60/default.htm.
Compounds with GIPRCNT values below 10 were considered active. Activity score was based on GIPRCNT using the following formula: […]
Score is 0 for GIPRCNT values of 100 or above, 50 for GIPRCNT values of 0, and 100 for GIPRCNT values of -100.

| SMILES | growth |
| --- | --- |
| CCN1C(=O)N(CC)C2C1NN=c1s/c(=C\c3ccc[nH]3)c(=O)n12 (stereo not given) | 25.9% (inactive) |
| CCCCCCCCCCCCCCCCCC1=NC(C)(C)CN1CC(C)O (stereo not given) | 85.2% (inactive) |
| C=C(C)[C@@H]1CCC[C@]2(C(=O)N3CCN(C)CC3)CC[C@]3(C)[C@@H](CC[C@@H]4[C@@]5(C)CC/C(=N\NC(=O)c6ccncc6)C(C)(C)[C@@H]5CC[C@]43C)[C@@H]12 | 96.9% (inactive) |
| COC(=O)c1nc(-c2ccccc2)oc1S(=O)(=O)NCC(c1ccc(Cl)cc1)N1CCOCC1 (stereo not given) | 96.3% (inactive) |
| COc1cc(C(=O)c2c(-c3ccccc3)oc3c(OC)cccc23)cc(OC)c1OC | 30% (inactive) |
| CCN(CC)CCCN1C(=O)c2c(c(C)c3c(oc4ccc(O)cc43)c2C)C1=O | 89.9% (inactive) |
| CN1CCN(CCOc2ccc(-c3cnc4c(-c5cccc(F)c5F)cnn4c3)cc2)CC1 | 106% (inactive) |
| COc1ccc(/C=C/C(=O)c2ccc(NC(=O)CSc3nc4c([nH]3)c(=O)n(C)c(=O)n4C)cc2)cc1OC | 89.5% (inactive) |
| O=C(Nc1cnc(Nc2ccc(N3CCOCC3)nc2)nc1Oc1ccc(C(F)(F)F)cc1)c1ccncc1 | 93.1% (inactive) |
| CCOC(=O)c1nn(CC(O)c2ccccc2)c(NC(=O)Nc2cccc(F)c2)c1C (stereo not given) | 104% (inactive) |
| CC1(C)CC[C@]23CC[C@]4(C)[C@H](CC[C@@H]5[C@@]6(C)C/C(=C/c7ccncc7)C(=O)C(C)(C)[C@@H]6CC[C@]54C)[C@H]2[C@H]1OC3 | 91% (inactive) |
| COc1ccc(C2=NN(C(C)=O)C(c3cn(-c4ccccc4)nc3-c3ccc(Cl)cc3)C2)cc1 (stereo not given) | -19.3% (active) |
| Cc1nc2c(=O)nc3s/c(=C\c4ccco4)c(=O)n3c2nc1C | 94.8% (inactive) |
| O=C(/C=C/C12c3ccccc3C(c3ccccc31)C1C(=O)NC(=O)C12)c1ccc(Br)cc1 (stereo not given) | 56.3% (inactive) |
| O=C(C1CCCCC1)[C@@H]1[C@]2(C(=O)NC3CCCCC32)[C@@H]2CCCN2[C@@]12C(=O)NC1CCC(Cl)CC12 (stereo not given in full) | -73.2% [100 µM] (active) |
| O=[N+]([O-])c1cc(NS(=O)(=O)c2ccccc2)ccc1NS(=O)(=O)c1ccccc1 | 110% (inactive) |
| CC(C)(C)n1cc(-c2ccnc(NCCCNS(=O)(=O)c3cccc4ccccc34)c2)c(-c2cccc(F)c2)n1 | 92.2% (inactive) |
| Cc1c2cccnc2c(C)c2c1c1cc(CO)ccc1n2C | 30.5% (inactive) |
| CC(=C(c1ccc(OCCN2CCCCC2)cc1)c1ccc(OCCN2CCCCC2)cc1)c1ccc(Cl)cc1 | -82% (active) |
| COc1ccc(/C=C/C(=O)c2cc3c(N)c(C(=O)Nc4cccc(Cl)c4C)sc3nc2C)cc1 | 20.7% (inactive) |

| SMILES | growth |
| --- | --- |
| CC1(C)OB(O)c2cc(-c3nc4ccc5[nH]ncc5c4c4c3CCCC4)ccc21 | 68.2% (inactive) |
| C=CC(=O)Nc1ccc(Nc2nccc(-c3ccc(N4CCCC4)c(C#N)c3)n2)cc1 | 19.2% (inactive) |
| C=C1CC[C@@H]2[C@](C)(COC(C)=O)[C@H](OC(C)=O)CC[C@@]2(C)[C@@H]1CC(Nc1ccc(S(=O)(=O)NC(C)=O)cc1)C1=CCOC1=O (stereo not given in full) | 82% (inactive) |
| COc1cc(Cl)c(C)cc1NC(=O)c1cc2ccccc2cc1O | 26.5% (inactive) |
| Cc1ccc(NC(=O)Cn2c(Br)nc3c2c(=O)n(C)c(=O)n3C)cc1 | 6.37% (active) |
| C#COc1cccc(Nc2ncnc3cc(NC(=O)[C@@H](C)Cl)ccc23)c1 | 7.46% [6.25 µM] (active) |
| O=C(CCCCCCN1CC(=O)N2[C@H](c3ccc(Cl)cc3)c3[nH]c4ccccc4c3C[C@@H]2C1=O)NO | 61.9% (inactive) |
| CC1CCN(C(=O)CCCl)c2ccccc21 (stereo not given) | 112% (inactive) |
| COc1ccc(C#Cc2ccc(=O)oc2-c2cc(OC)c(OC)c(OC)c2)cc1O | 28.6% (inactive) |
| C=C1C(=O)O[C@H]2[C@H]1CC/C(COC(=O)c1ccc(C(=O)O)s1)=C\CC[C@@]1(C)O[C@@H]21 | 75% (inactive) |
| Cc1n[nH]c2ccc(Br)cc2c1=O | 93.9% (inactive) |
| Nc1nc2c(c3ncccc13)C(c1cccc(Cl)c1)Cc1ncccc1-2 (stereo not given) | 20.1% (inactive) |
| CCN1C(=O)N(CC)C2Nn3c(s/c(=C\c4ccccc4Br)c3=O)=NC21 (stereo not given) | 37% (inactive) |
| Cc1ccc2nc(NC(=O)CSc3nc(-c4ccccc4)c(C#N)c4nnnn34)sc2c1 | 97.4% (inactive) |
| COc1cccc(NCc2nnc(Nc3ccc(Cl)cc3)c3ccccc23)c1 | -17.1% (active) |
| COc1cc(/C=N/Nc2ccc(Br)cc2)cc(OC)c1OC | 93.1% (inactive) |
| COc1ccccc1N(C(C)=O)C1=C(Cl)C(=O)c2ccccc2C1=O | 38.6% (inactive) |
| CNC1=CC(=O)c2c(C(=O)OC)c(C)[n+]([O-])c(C)c2C1=O | 97.9% (inactive) |
| O=C(Cc1ccc(NC(=O)c2cccc(Cl)c2)cc1)NCc1ccccc1 | 46.6% (inactive) |
| COc1ccc(/C=C/c2c(C(=O)/C=C/c3ccccc3)c(C)nc3ccccc23)cc1 | -13.9% (active) |
